The values below come from PubChem BioAssay (Tox21).

Experiment [1] is described as follows: A CellTox Green Cytotoxicity Assay to monitor cytotoxicity in HepG2 cells - 8 hour (AID 1224890). Note: nearly all actives have a fitted effect of over 45% in size. In a few lines: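 HepG2 cells were seeded together with the CellTox Green dye at 600 cells/well, left 5 h at 37 C/5% CO2, then given compounds in DMSO. Fluorescence from dye bound to dead-cell DNA was read repeatedly over 40 h of treatment at 37 C.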
The nature of experiment [2]: qHTS assay to identify small molecule antagonists of the estrogen receptor alpha (ER-alpha) signaling pathway using the BG1 cell line in the presence of 0.1 nM 17-beta-estradiol - cell viability counter screen (AID 1259241). Note: nearly all actives have a fitted effect of over 40% in size. In a few lines: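 CellTiter-Fluor read (30 min, 37C) on ER-alpha/ERE-luc VM7Luc4E2 cells; 22 hr compound treatment; agonist 0.1 nM E2 final; same-well multiplex.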

Experiment [3] in a line: qHTS assay to identify small molecule antagonists of the androgen receptor (AR) signaling pathway using the MDA cell line in the presence of 0.5 nM R1881 - cell viability counter screen (AID 1259242). Note: nearly all actives have a fitted effect of over 45% in size. The method in brief:
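MDA-kb2 cells (human breast carcinoma, stably carrying MMTV-luciferase reporter) were exposed to compounds with 0.5 nM R1881 (final) for 16 hr at 37C, 0% CO2; viability then read as live-cell protease fluorescence (CellTiter-Fluor, 30 min) in the same wells.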

Experiment [4] is described as follows: qHTS assay to identify small molecule HDAC inhibitors (AID 1259364). Note: top concentration of the series differs between compounds; nearly all actives have a fitted effect of over 45% in size. The method in brief:
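Wild-type HCT-116 cells were plated overnight, exposed to compounds for 2 h at 37 °C, then given HDAC-Glo class I/II luminogenic reagent for 30 min at room temperature before luminescence was read.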
On the technique in general: qHTS replaces the single test concentration by a dilution series.

A short description of experiment [5]: qHTS assay to identify small molecule HDAC inhibitors - cell viability counter screen (AID 1259365). Note: series mostly up to about 92 µM; nearly all actives have a fitted effect of over 50% in size. The method in brief:
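To flag cytotoxic hits, 1,500 wild-type HCT-116 cells per well, plated the day before, receive test compounds for 2hr at 37 C before CellTiter-Glo reagent and a luminescence read.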

The nature of experiment [6]: qHTS assay to identify small molecule agonists of the sonic hedgehog signaling (Shh) pathway - cell viability counter screen (AID 1259366). Note: nearly all actives have a fitted effect of over 50% in size. Note: potency is the fitted concentration of half-maximal effect. In a few lines:
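Fluorescence from CellTiter-Fluor reports live cells in this counter screen. NIH/3T3-derived Gli1-Luc reporter cells receive test compounds for 24hr at 37C; reagent goes in at 23hr.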

A short description of experiment [7]: qHTS assay to identify small molecule antagonists of the sonic hedgehog signaling (Shh) pathway - cell viability counter screen (AID 1259367). Note: nearly all actives have a fitted effect of over 55% in size. Note: potency is the fitted concentration of half-maximal effect. In a few lines:
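NIH/3T3-derived Gli1-Luc reporter cells (2,000 per well) rested 4 hr at 37 C, then received DMSO compounds plus conditioned medium. After 23 hr of treatment, CellTiter-Fluor was added for 1 hr at 37C and fluorescence read.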

Experiment [8] has as its target Androgen receptor (Homo sapiens) (UniProt P10275). As to the kind of experiment: qHTS assay to identify small molecule antagonists of the androgen receptor (AR) signaling pathway using the MDA cell line in the presence of 0.5 nM R1881 (AID 1259243). Note: nearly all actives have a fitted effect of over 50% in size. In a few lines: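 MDA-kb2 human breast carcinoma cells carrying an MMTV-luciferase reporter (AR- and GR-responsive) were plated, rested 5 hr at 37C, dosed with compounds, then stimulated with 0.5 nM R1881 (final) for 16 hr; luminescence was read after ONE-Glo.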

Experiment [9] in a line: qHTS assay to identify small molecule phospholipidosis (PLD) inducers (AID 1259344; active = well fitted curve in the direction sought with a large enough effect; an effect the other way counts as inactive or inconclusive). The method in brief:
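HepG2 cells on collagen I, attached 4 h at 37 C, were co-treated with compound and LipidTOX Red dye for 24 h at 37 C, then fixed with paraformaldehyde plus Hoechst 33342 and imaged by high-content microscopy for phospholipid accumulation.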

The target in experiment [10] is Estrogen receptor (Homo sapiens) (UniProt P03372). The experiment is described as follows: qHTS assay to identify small molecule antagonists of the estrogen receptor alpha (ER-alpha) signaling pathway using the BG1 cell line in the presence of 0.1 nM 17-beta-estradiol (AID 1259244). Note: nearly all actives have a fitted effect of over 50% in size. The method in brief:
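VM7Luc4E2 cells (endogenous full-length ER-alpha, stable 4xERE-luciferase) were grown 5 days in phenol red-free medium with charcoal-stripped FBS, then exposed 22 h at 37C to compounds plus 0.1 nM (final) 17beta-estradiol; ONE-Glo luminescence read-out.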

Records with an inconclusive call do not appear. Some structures have more than one record in an assay (separate samples or runs), and their calls can disagree. Active and inactive are the calls of the source. Unless noted, calls come from the whole dose curve; as a rule, active = well fitted curve in the direction sought with a large enough effect in the repeat runs; inconclusive = weak or mixed curves; inactive = no such curve, though single readings can be large; an effect the other way counts as inactive or inconclusive.

Sequence of Estrogen receptor (Homo sapiens) (P03372 whole entry, looked up): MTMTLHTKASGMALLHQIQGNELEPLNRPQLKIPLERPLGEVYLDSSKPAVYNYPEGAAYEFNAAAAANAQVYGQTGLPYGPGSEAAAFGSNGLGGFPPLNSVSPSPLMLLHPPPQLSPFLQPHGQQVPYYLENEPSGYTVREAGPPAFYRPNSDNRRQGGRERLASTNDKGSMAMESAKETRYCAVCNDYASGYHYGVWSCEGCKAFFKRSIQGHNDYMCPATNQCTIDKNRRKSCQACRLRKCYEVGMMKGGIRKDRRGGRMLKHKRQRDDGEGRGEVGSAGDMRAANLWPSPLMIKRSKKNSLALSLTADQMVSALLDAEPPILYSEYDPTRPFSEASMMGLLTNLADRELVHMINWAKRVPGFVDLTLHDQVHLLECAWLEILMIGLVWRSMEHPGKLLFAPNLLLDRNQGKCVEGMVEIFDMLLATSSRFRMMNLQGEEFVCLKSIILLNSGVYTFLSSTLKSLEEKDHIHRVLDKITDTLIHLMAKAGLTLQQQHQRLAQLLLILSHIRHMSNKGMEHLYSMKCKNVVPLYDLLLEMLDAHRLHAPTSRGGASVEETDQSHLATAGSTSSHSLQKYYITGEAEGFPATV
Sequence of Androgen receptor (Homo sapiens) (P10275 whole entry, looked up): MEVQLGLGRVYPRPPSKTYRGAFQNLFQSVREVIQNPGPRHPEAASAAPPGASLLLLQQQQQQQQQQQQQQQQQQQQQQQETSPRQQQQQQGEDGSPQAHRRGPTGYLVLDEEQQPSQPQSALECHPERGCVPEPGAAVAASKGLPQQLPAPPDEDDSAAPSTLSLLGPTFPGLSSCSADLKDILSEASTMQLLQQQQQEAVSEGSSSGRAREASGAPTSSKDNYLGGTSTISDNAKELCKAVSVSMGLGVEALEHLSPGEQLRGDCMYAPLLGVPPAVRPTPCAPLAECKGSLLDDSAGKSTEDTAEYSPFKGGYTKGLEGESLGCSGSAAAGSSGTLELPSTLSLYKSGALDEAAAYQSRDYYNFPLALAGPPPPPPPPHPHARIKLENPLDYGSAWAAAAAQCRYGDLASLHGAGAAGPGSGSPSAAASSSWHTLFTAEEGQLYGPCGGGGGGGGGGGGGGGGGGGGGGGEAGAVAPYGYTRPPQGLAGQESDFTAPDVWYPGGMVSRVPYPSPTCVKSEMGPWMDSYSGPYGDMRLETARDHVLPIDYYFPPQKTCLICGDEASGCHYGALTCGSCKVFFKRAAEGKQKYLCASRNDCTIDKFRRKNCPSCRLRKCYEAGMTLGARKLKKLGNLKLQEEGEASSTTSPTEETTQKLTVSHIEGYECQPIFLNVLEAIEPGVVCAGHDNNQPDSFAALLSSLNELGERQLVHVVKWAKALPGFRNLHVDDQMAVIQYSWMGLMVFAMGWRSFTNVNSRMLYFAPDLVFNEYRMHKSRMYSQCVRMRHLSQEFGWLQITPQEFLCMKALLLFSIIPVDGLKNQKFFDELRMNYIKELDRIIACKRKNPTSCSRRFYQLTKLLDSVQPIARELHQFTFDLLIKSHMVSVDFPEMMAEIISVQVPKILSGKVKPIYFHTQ

As for `CC(=O)OC1CC(C)OC(C)O1` (stereo unspecified), the outcome in [1] and in [5] was inactive. Besides, the Potency result in [2], in experiment [3], in [4], in [6] and in experiment [7] was “inactive” each time.

On to `C=Cc1ccc(C)cc1`, for which the outcome in experiment [1] and in experiment [5] was inactive. Also, the Potency entry in [2], in [3], in experiment [4], in experiment [6] and in experiment [7] was “inactive” throughout.

On to `CCO[Si](CCCN)(OCC)OCC`, for which the outcome in experiment [1] and in experiment [5] was inactive. The Potency result in experiment [2], in [3], in experiment [4], in experiment [6] and in experiment [7] was “inactive” throughout.

For the compound `COC(=O)CCCC(=O)OC`, the compound was classed as inactive in experiment [1] and in experiment [5]. In addition, the Potency result in [2], in experiment [3], in experiment [4], in [6] and in [7] was “inactive” in each case.

Regarding `CCCCCCCCCCN`, the call in experiment [1] and in experiment [5] was inactive. Moreover, the Potency result in [2], in experiment [3], in experiment [4], in [6] and in [7] was “inactive” throughout.

Turning to `CCCCCCCO`, the compound was called inactive in experiment [1] and in experiment [5]. Also, the Potency entry in [2], in experiment [3], in experiment [4], in [6] and in experiment [7] was “inactive” throughout.

On to `C=CCc1ccc(OC)c(OC)c1`, for which the outcome in [1] and in experiment [5] was inactive. The Potency entry in experiment [2], in [3], in experiment [6] and in experiment [7] was “inactive” throughout.

On to `CC(C)=CCl`, for which the compound was called inactive in experiment [1] and in experiment [5]. Further, the Potency result in experiment [2], in [3], in [4], in experiment [6] and in experiment [7] was “inactive” in each case.

For the compound `Nc1ccc(Cl)c(N)c1`, the compound was called inactive in experiment [1] and in [5]. Further, the Potency result in experiment [2], in [3], in experiment [4], in experiment [6] and in [7] was “inactive” each time.

Regarding `CCO[Si](CCC#N)(OCC)OCC`, the call in [1] and in experiment [5] was inactive. Moreover, the Potency entry in experiment [2], in experiment [3], in experiment [6] and in experiment [7] was “inactive” in each case.

On to `CN/C(=C\[N+](=O)[O-])NCCSCc1csc(CN(C)C)n1`, for which the outcome in experiment [1], in experiment [9] and in experiment [5] was inactive. The Potency result in experiment [2], in experiment [8], in experiment [4], in [6] and in experiment [7] was “inactive” in each case.

As for `O=C(O)CCCCCCCCC(=O)O`, the result in [1] and in [5] was inactive. The Potency entry in experiment [2], in experiment [3], in experiment [6] and in [7] was “inactive” each time.

In the case of `CC(=O)c1ccc(O)cc1`, the result in [1] and in [5] was inactive. The Potency entry in [2], in experiment [3], in experiment [4], in experiment [6] and in experiment [7] was “inactive” in each case.

Turning to `Cc1ccc2ncccc2c1`, the compound was called inactive in experiment [1] and in experiment [5]. Moreover, the Potency result in experiment [2], in experiment [3], in [6] and in experiment [7] was “inactive” throughout.

As to `CN(C)c1ccc(Cc2ccc(N(C)C)cc2)cc1`, the compound was called inactive in experiment [1] and in experiment [5]. Also, the Potency entry in experiment [2], in experiment [3], in experiment [4], in experiment [6] and in experiment [7] was “inactive” in each case.

For `CC(C)CCCCCCCOC(=O)CCCCC(=O)OCCCCCCCC(C)C`, the compound was called inactive in experiment [1] and in experiment [5]. The Potency entry in experiment [2], in experiment [3], in experiment [4], in [6] and in experiment [7] was “inactive” throughout.

Consider `CCNC(=S)NCC`, for which the compound was called inactive in experiment [1] and in [5]. Besides, the Potency entry in experiment [2], in [3], in experiment [4], in experiment [6] and in experiment [7] was “inactive” in each case.

Turning to `COCCOC(=O)c1ccccc1C(=O)OCCOC`, the call in experiment [1] and in experiment [5] was inactive. For the same compound, the Potency entry in experiment [2], in [3], in [4], in experiment [6] and in experiment [7] was “inactive” in each case.

With `NCCCCCCN`, the result in experiment [1] and in experiment [5] was inactive. The Potency entry in experiment [2], in experiment [3], in experiment [6] and in experiment [7] was “inactive” throughout.

For `C=C(C)CNCC`, the call in experiment [1] and in experiment [5] was inactive. In addition, the Potency result in [2], in [3], in experiment [6] and in [7] was “inactive” in each case.

In the case of `CCOCCOCCOCCO`, the compound was called inactive in experiment [1] and in experiment [5]. Besides, the Potency entry in experiment [2], in experiment [3], in experiment [4], in experiment [6] and in [7] was “inactive” throughout.

As for `O=C(O)c1ccc(S(=O)(=O)N(Cl)Cl)cc1`, the result in experiment [1], in [9] and in experiment [5] was inactive. Also, the Potency result in [2], in experiment [3], in experiment [6] and in [7] was “inactive” in each case.

With `CC(=O)OCc1ccccc1`, the outcome in [1] and in [5] was inactive. Moreover, the Potency entry in experiment [2], in experiment [8], in [10], in experiment [4], in experiment [6] and in [7] was “inactive” each time.

Consider `C=C(C)C(=O)OCC(C)C`, for which the compound was classed as inactive in [1] and in [5]. Moreover, the Potency result in experiment [2] and in experiment [3] was “inactive” each time. Also, the Potency in experiment [6] was 27.7 µM (active) and inactive; in [7] it was 7.8 µM (active) and inactive.

For the compound `CC1(C)OC[C@@H]2O[C@@]3(C(=O)O)OC(C)(C)O[C@H]3[C@@H]2O1`, the outcome in experiment [1], in [9] and in experiment [5] was inactive. Also, the Potency entry in [2], in [6] and in experiment [7] was “inactive” throughout.

As to `CNC(=O)Oc1ccc2c(c1)[C@]1(C)CCN(C)[C@@H]1N2C`, the outcome in experiment [1], in experiment [9] and in experiment [5] was inactive. Moreover, the Potency entry in experiment [2], in [4], in experiment [6] and in experiment [7] was “inactive” in each case.

`C[Si]1(C)O[Si](C)(C)O[Si](C)(C)O[Si](C)(C)O1`: the outcome in experiment [1] and in experiment [5] was inactive. Besides, the Potency result in experiment [2], in experiment [4], in [6] and in experiment [7] was “inactive” throughout.

`CC(C)OP(=O)(CP(=O)(OC(C)C)OC(C)C)OC(C)C`: the compound was classed as inactive in [1] and in experiment [5]. Further, the Potency entry in experiment [2], in [10], in experiment [4], in experiment [6] and in [7] was “inactive” in each case.

With `CC(=O)CCC=C(C)C`, the result in experiment [1] and in experiment [5] was inactive. Moreover, the Potency result in [2], in experiment [10], in experiment [4], in experiment [6] and in experiment [7] was “inactive” each time.
